# Compounds without any hit were thinned out: in the full panel of roughly 83,000, 20% have a hit.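 Percent growth is the endpoint: 0 to 100 indicates growth inhibition (40 means 60% inhibition), 0 means no net growth, and negative values indicate cell death.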 Activity calls are given as the source filed them. The calls were made as follows: active = growth percent below 10; inactive = the rest.
# Tested on: KM12 colon
# Assay: NCI-60 one-dose screen, 48 h (100 = growth as untreated, 0 = no growth, -100 = all killed)
# Conditions: 10 µM unless noted
row,SMILES,growth
1,CCOc1ccc(NC(=O)c2cc(OC)c(OC)c(OC)c2)cc1,22.8% (inactive)
2,COc1cc(-c2cc(-c3ccc(Nc4ncnc5cc(Cl)ccc45)cc3)nc(N3CCN(C)CC3)n2)cc(OC)c1OC,86.1% (inactive)
3,COc1ccc(C/C(C)=C(\c2ccc(O)cc2)c2ccc(OCCN3CCCC3)cc2)cc1,106% (inactive)
4,COC(=O)C1=C(C)NC(C)=C(C(=O)OCC(C)C)C1c1ccccc1[N+](=O)[O-] (centres undefined),27.4% (inactive)
5,O=C1CC2C=CCN2C=C1NC(=O)C1CCCCC1 (centres undefined),96.1% (inactive)
6,COc1ccc2nc3cc(Cl)ccc3c(NCCN)c2c1,-64% (active)
7,COc1cccc(/C=C2\COc3ccc(O)cc3C2=O)c1,43.7% (inactive)
8,COC(c1ccc2ccccc2c1)C(C)C(F)F (centres undefined),107% (inactive)
9,COc1ccc(-c2ccc(-c3ccc(C(=N)N)cn3)s2)cc1,61.6% (inactive)
10,O=C1Nc2ccc(F)cc2/C1=C\c1nc(-c2ccccc2F)n2ccccc12,97.2% (inactive)
11,CCN1C(=S)N(CC)C2C1NC(=S)N2/N=C/C=C/c1ccccc1OC (centres undefined),15% (inactive)
12,COc1ccc2c(c1)c(-c1nonc1-c1c[nH]c3ccc(Br)cc13)cn2C,14.5% (inactive)
13,N#Cc1c(-c2ccccc2)c(C#N)c2c(C#N)c(N)nn2c1N,24.4% (inactive)
14,COc1cccc(Nc2ccnc3[nH]c4ccc([N+](=O)[O-])cc4c23)c1,27.2% (inactive)
15,Clc1nn2c(Cn3cnc4c(NCc5ccccc5)ncnc43)nnc2c2ccccc12,58.9% (inactive)
16,O=C1CCC(C(=O)NN(c2ccccc2)c2ccccc2)N1 (centres undefined),87.3% (inactive)
17,O=C1/C(=C/c2ccccc2)CN(C(=O)c2cccnc2)C/C1=C\c1ccccc1,-40.1% (active)
18,COc1ccc(C(C)=O)cc1S(N)(=O)=O,103% (inactive)
19,O=C(CBr)CN1C(=O)c2ccccc2C1=O,97.6% (inactive)
20,CS(=O)(=O)Nc1cc(-c2ccc3ncnc(Nc4ccc5c(cnn5Cc5cccnc5)c4)c3c2)cnc1Cl,82.9% (inactive)

row,SMILES,growth
1,Cc1c(N2CN3C[C@H](C)N4CN(c5c(C)n(C)n(-c6ccccc6)c5=O)CN5C[C@@H](C)N(C2)C3C54)c(=O)n(-c2ccccc2)n1C (some centres undefined),104% (inactive)
2,O=C(Nc1ncc(Cc2ccccc2Cl)s1)c1cccs1,29.3% (inactive)
3,COc1ccc(Cc2nnc(Nc3nc4ccccc4s3)s2)cc1,102% (inactive)
4,CCOC(=O)Nc1nc2ccc(SCC(C)C)cc2s1,34.4% (inactive)
5,COc1cc(-c2nc3occn3c2-c2ccnc(NCCCNS(=O)(=O)c3ccccc3)n2)ccc1F,30% (inactive)
6,CN(C)c1ccc(/C=C2/C=C(c3ccccc3)OC2=O)cc1,63.5% (inactive)
7,COc1ccc(OC)c(-c2cn3nc(-c4c[nH]c5ccc(Br)cc45)sc3n2)c1,11% (inactive)
8,CCNCc1ccc(O)c2ncccc12,29.2% (inactive)
9,O=C(CCl)Nc1ccc2c(Nc3cc(O)ccc3Cl)ncnc2c1,-64.7% (active)
10,CCNC(=O)Oc1ccc(/C(=C(/C)Cc2ccc(OC)cc2)c2ccc(OCCN3CCCCCC3)cc2)cc1,53.9% (inactive)
11,CC(C)(C)c1cc(C=Nc2cccc(C(F)(F)F)c2)c(O)c(C(C)(C)C)c1,102% (inactive)
12,C(/C=C/c1ccccc1)=Nc1ccc(CCc2ccc(N=C/C=C/c3ccccc3)cc2)cc1,106% (inactive)
13,Cn1cc(C(=O)c2nc(-c3c[nH]c4ccc(Br)cc34)no2)c2cc(Br)ccc21,55.2% (inactive)
14,Cc1[nH]c(C(=O)Nc2ccc(C(N)=O)cc2NC(C)C)c(Cl)c1Cl,98.9% (inactive)
15,O=C1OCC2=C1C(c1cccc(C(F)(F)F)c1)c1cc3c(cc1N2CCO)OCO3 (centres undefined),24.9% (inactive)
16,COc1ccc2cc(-c3cnc4nonc4n3)ccc2c1,23.1% (inactive)
17,Cn1ncc2ccc(-c3nc(-c4ccccc4)[nH]c3-c3n[nH]c(=O)n3C3CC3)cc21,99.2% (inactive)
18,Cn1ccnc1C(=O)/C=C/c1ccc(C(=O)Nc2ccc(F)cc2)cc1,3.4% (active)
19,O=C(CSc1nc2ccc([N+](=O)[O-])cc2[nH]1)Nc1cccc([N+](=O)[O-])c1,57.4% (inactive)

# Source: PubChem BioAssay (NCI)
